Source: PubChem BioAssay (NCATS)
Inconclusive results are not listed. Values without a mark were called inactive. Active and inactive are the calls of the source. Calls follow the shape of the dose curve; as a rule, active = well fitted cell-killing curve with a large enough effect; inconclusive = small, poorly fitted or top-dose-only effect, or effect the other way; inactive = no such curve, though single readings can be large or run the other way. Starred links: 1 amine or outer side, 2 acyl side, 3 side chain; linkers in the order of their positions; H or OH if unused. Positions of bridges follow the written chain, without caps; N, C: chain ends. Non-standard residues stand in square brackets, D forms with d. Residues, ends and D or L forms follow the SMILES beside them. Chains are numbered I, II in the order given. Actinocin(9to1) = Cc1c2oc3c(C)ccc(C(=O)[*:1])c3nc-2c(C(=O)[*:2])c(N)c1=O; NMeV = CN[CH](C(=O)O)C(C)C; Sar = CNCC(=O)O

Assay: Quantitative High-Throughput drug screen in 47 multiple myeloma cell lines against the NCATS MIPE library collection: KMS34_JCRB cell viability assay (AID 1918985); also: nearly all actives have a fitted effect of over 40% in size;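 as to viability, percent of control: 100% = DMSO-only wells and 0% = media-only wells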
Details: KMS34 myeloma viability, CellTiter-Glo ATP luminescence, 48 h; series mostly up to 45.8 µM; viability, percent of control: at the top concentration
Summary of the method: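 Cells were exposed to library compounds for 48 hours, after which ATP was measured by CellTiter-Glo. Signal was taken as median relative luminescence units.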
Potency is read from the fitted curve at half-maximal effect.

Compound | viability, percent of control | Potency
OCc1ccccc1O[C@@H]1O[C@H](CO)[C@H](O)[C@H](O)[C@H]1O | 88.7% | –
Cn1cc(C2=C(c3c4n(c5ccccc35)CCC(CN)C4)C(=O)NC2=O)c2ccccc21 (stereo not drawn) | – | 11.8 µM (active)
O=C(Nc1cccc(Nc2ncc(Br)c(NCCc3cnc[nH]3)n2)c1)N1CCCC1 | – | 2.96 µM (active)
C=CCNc1c(O)cc2c(O)c1C[C@@H](C)C[C@H](OC)[C@@H](O)[C@@H](C)C=C(C)[C@H](OC(N)=O)[C@@H](OC)C=CC=C(C)C(=O)N2 | – | 0.296 µM (active)
C[C@@H]1CC[C@@]2(OC1)OC1CC3C4CC=C5CC(O)CCC5(C)C4CCC3(C)C1[C@@H]2C (stereo partly drawn) | 128% | –
CCS(=O)(=O)Nc1ccc2[nH]c(O)c(C(=Nc3ccc(CN4CCCCC4)cc3)c3ccccc3)c2c1 | – | 0.935 µM (active)
CCN(CC)CCNC(=O)c1c(C)[nH]c(C=C2C(=O)Nc3ccc(F)cc32)c1C | – | 6.05 µM (active)
O=C1NC(=O)[C@@H](c2cn3c4c(cccc24)CCC3)[C@H]1c1c[nH]c2ccccc12 | – | 0.418 µM (active)
COC1=C2C[C@@H](C)C[C@H](OC)[C@@H](O)[C@@H](C)C=C(C)[C@H](OC(N)=O)[C@@H](OC)C=CC=C(C)C(=O)NC(=CC1=O)C2=O | – | 0.166 µM (active)
NC(=NCCCCCCN=C(N)N=C(N)Nc1ccc(Cl)cc1)N=C(N)Nc1ccc(Cl)cc1 | – | 11.8 µM (active)
Nc1nc(N)c2nc(-c3cccc(O)c3)c(-c3cccc(O)c3)nc2n1 | – | 14.8 µM (active)
CC(C)C[C@H](NC(=O)[C@@H](NC(=O)c1cccc(-c2ccccc2)n1)[C@@H](C)O)B(O)O | – | 0.0209 µM (active)
O=C1CSC(=O)N1C(CCc1ccncc1)COc1ccc(-c2cccc([N+](=O)[O-])c2)cc1 (stereo not drawn) | – | 8.33 µM (active)
C#C[C@]1(O)CC[C@@H]2[C@@H]3CCC4=CC(=O)CC[C@@H]4[C@H]3CC[C@@]21CC | 100% | –
CC(=O)O[C@@]12CO[C@H]1C[C@H](O)[C@@]1(C)C(=O)[C@H](O)C3=C(C)[C@@H](OC(=O)C(O)[C@@H](NC(=O)OC(C)(C)C)c4ccccc4)C[C@@](O)([C@@H](OC(=O)c4ccccc4)[C@@H]21)C3(C)C (stereo partly drawn) | 20.4% | –
C[C@H](NCc1ccc(OCc2cccc(F)c2)cc1)C(N)=O | – | 10.5 µM (active)
C[C@@]12C(=O)OC(=O)[C@@]1(C)C1CCC2O1 | – | 0.833 µM (active)
Cc1c2oc3c(C)ccc(C(=O)NC4C(=O)NC(C(C)C)C(=O)N5CCCC5C(=O)N(C)CC(=O)N(C)C(C(C)C)C(=O)OC4C)c3nc-2c(C(=O)NC2C(=O)NC(C(C)C)C(=O)N3CCCC3C(=O)N(C)CC(=O)N(C)C(C(C)C)C(=O)OC2C)c(N)c1=O (stereo not drawn) (I: TVP[Sar][NMeV] / II: TVP[Sar][NMeV]; ester I:1-I:C, II:1-II:C; linker I:N-II:N via Actinocin(9to1); configuration not given here) | 2.51% | –
CC(C)c1cnn2c(NCc3ccccc3)cc(NCCCCCCN)nc12 | – | 18.7 µM (active)
CC(C=CC(=O)NO)=C[C@@H](C)C(=O)c1ccc(N(C)C)cc1 | – | 0.0833 µM (active)
CN1[C@H]2CC(OC(=O)[C@@H](CO)c3ccccc3)C[C@H]1[C@H]1O[C@H]12 (stereo partly drawn) | 126% [at 23.2 µM] | –
c1ccc(CNc2nc(NCc3ccccc3)c3ccccc3n2)cc1 | – | 20.9 µM (active)
CN(C)c1ccc2cc(C(=O)N[C@@H](CCCN=C(N)CCl)C(=O)NCc3ccccc3)ccc2c1 | – | 8.33 µM (active)
COc1cccc2c1C(=O)c1c(O)c3c(c(O)c1C2=O)C[C@@](O)(C(=O)CO)C[C@H]3O[C@H]1C[C@H](N)[C@H](O)[C@H](C)O1 | – | 0.235 µM (active)
CCC(C(=O)O)C1CCC(C)C(C(C)C(O)C(C)C(=O)C(CC)C2OC3(C=CC(O)[C@@]4(CC[C@](C)(C5CC[C@@](O)(CC)C(C)O5)O4)O3)C(C)CC2C)O1 (stereo partly drawn) | – | 6.62 µM (active)
CCC(C=C[C@@H]1OC(=O)C=C[C@H]1C)=C[C@H](C)CC=CC(C)=C[C@@H](C)C(=O)[C@@H](C)[C@H](O)[C@@H](C)CC(C)=CC(=O)O | – | 0.022 µM (active)
CC(C)C[C@H](NC(=O)CNC(=O)c1cc(Cl)ccc1Cl)B1OC(=O)CC(CC(=O)O)(C(=O)O)O1 (stereo partly drawn) | – | 0.0469 µM (active)
COc1cc2c(cc1OC)[C@@H]1C(=O)c3ccc4c(c3O[C@@H]1CO2)C=CC(C)(C)O4 | – | 23.5 µM (active)
